Data as given in PubChem BioAssay (Tox21).
A number with no mark means an inactive call. Records with an inconclusive call do not appear. A call without a number means that no potency is given here. Active and inactive are the calls of the source. Unless noted, calls follow the shape of the dose curve; as a rule, active = well fitted curve in the direction sought with a large enough effect in the repeat runs; inconclusive = weak or mixed curves; inactive = no such curve, though single readings can be large; an effect the other way counts as inactive or inconclusive.

Assays:
[1] = target: Luciferin 4-monooxygenase (Photinus pyralis) (UniProt P08659); assay: qHTS assay to identify small molecule inhibitors of firefly luciferase (AID 1224835); also: nearly all actives have a fitted effect of over 25% in size
Summary of the method: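 Biochemical qHTS: compounds run as interplate titrations against purified firefly enzyme, with D-luciferin and ATP each at its KM concentration. Light output recorded by CCD imaging.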

[2] = qHTS assay to identify small molecule agonists of the constitutive androstane receptor (CAR) signaling pathway - cell viability counter screen (AID 1224836); also: nearly all actives have a fitted effect of over 45% in size; also: potency is read from the fitted curve at half-maximal effect
Summary of the method: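 Compound titrations (15 concentrations) went onto HepG2-CYP2B6-hCAR cells 4 h after seeding, alongside PK11195 at a final 0.75 uM; a 23 h, 37 C/5% CO2 incubation preceded CellTiter-Fluor viability measurement.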

[3] = qHTS assay to identify small molecule antagonists of the constitutive androstane receptor (CAR) signaling pathway - cell viability counter screen (AID 1224837); also: nearly all actives have a fitted effect of over 45% in size; also: potency is read from the fitted curve at half-maximal effect
Summary of the method: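 HepG2 cells stably carrying hCAR and CYP2B6-2.2kb reporter, stimulated with 50 nM CITCO and compounds at 15 concentrations for 23 h at 37 C. Viability measured by CellTiter-Fluor fluorescence.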

[4] = target: Nuclear receptor subfamily 1 group I member 3 (Homo sapiens) (UniProt Q14994); assay: qHTS assay to identify small molecule agonists of the constitutive androstane receptor (CAR) signaling pathway (AID 1224839); also: nearly all actives have a fitted effect of over 15% in size; also: potency is read from the fitted curve at half-maximal effect
Summary of the method: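 In this screen, CAR-driven CYP2B6 promoter activity is measured by luminescence in HepG2-CYP2B6-hCAR cells after 24 h with test compounds and 0.75 uM PK11195 (final concentration).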

[5] = qHTS assay to identify small molecule antagonists of the estrogen related receptor signaling pathway with the pleiotropic PPARgamma coactivator (PGC) from Tox21 10K library - cell viability counter screen (AID 1224840; active = well fitted cell-killing curve with a large enough effect in the repeat runs, not every such curve was filed as active; also: nearly all actives have a fitted effect of over 40% in size; also: potency is read from the fitted curve at half-maximal effect)
Summary of the method: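 PGC/ERR cells (2,000/well) plated 6 h, then compound-treated for 17.5 h at 37 C. Viability measured by CellTiter-Fluor fluorescence after 30 min at 37 C, multiplexed with the pathway assay.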

[6] = target: Thyrotropin receptor (Homo sapiens) (UniProt P16473); assay: qHTS assay to identify small molecule agonists of the thyroid stimulating hormone receptor (TSHR) signaling pathway (AID 1224843; calls by dose curve; also: nearly all actives have a fitted effect of over 45% in size)
Summary of the method: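 Steps: seed 800 TSHR-HEK293 cells per well; add test compound and hold 30 min at ambient temperature; dispense cAMP-d2 then anti-cAMP cryptate; incubate 1 h at ambient; measure fluorescence intensity.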

[7] = qHTS assay to identify small molecule agonists of the hypoxia (HIF-1) signaling pathway - cell viability counter screen (AID 1224844; calls by dose curve; also: nearly all actives have a fitted effect of over 50% in size; also: potency is read from the fitted curve at half-maximal effect)
Summary of the method: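 HRE-bla ME-180 cells, 2,000/well in 0.5% dialyzed FBS medium, treated 17 h at 37C with compounds. Viability read in the same wells as the bla reporter, by CellTiter-Glo luminescence after 30 min at room temperature.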

[8] = A CellTox Green Cytotoxicity Assay to monitor cytotoxicity in HEK293 cells - 0 hour (AID 1224869); also: nearly all actives have a fitted effect of over 50% in size
Summary of the method: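 HEK293 cells, 600/well, were preincubated 5 hours and then exposed to compounds at 37 C for up to 40 hours. A cell-impermeant cyanine dye staining dead-cell DNA was read by fluorescence at 0, 8, 16, 24, 32 and 40 h time points.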

[9] = target: Nuclear receptor subfamily 1 group I member 3 (Homo sapiens) (UniProt Q14994); assay: qHTS assay to identify small molecule antagonists of the constitutive androstane receptor (CAR) signaling pathway (AID 1224838); also: nearly all actives have a fitted effect of over 40% in size; also: potency is read from the fitted curve at half-maximal effect
Summary of the method: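 HepG2 cells stably carrying hCAR and a CYP2B6-2.2kb luciferase reporter, seeded 4 hrs before compound (15 concentrations). Stimulated with 50 nM CITCO for 24 hr at 37 C. ONE-Glo luminescence read after 30 min at room temperature.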

[10] = qHTS assay to identify small molecule antagonists of the estrogen related receptor signaling pathway with the pleiotropic PPARgamma coactivator (PGC) from Tox21 10K library (AID 1224841; call rule not given here; also: actives are mostly falling curves and most rising ones were filed inactive; nearly all actives have a fitted effect of over 50% in size; also: potency is read from the fitted curve at half-maximal effect)
Summary of the method: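 PGC/ERR cell line, 2,000 cells/well, pre-incubated 6 hours at 37 C, then exposed to compounds for 18 hours at 37 C; luciferase read with One-Glo luminescence after 30 min at room temperature.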

[11] = qHTS assay to identify small molecule agonists of the estrogen related receptor signaling pathway with the pleiotropic PPARgamma coactivator (PGC) from Tox21 10K library (AID 1224842); also: nearly all actives have a fitted effect of over 15% in size
Summary of the method: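 PGC/ERR reporter cell line, 2,000 cells per well, incubated 6 h at 37 C before 23 nL compound in DMSO was added. After 18 h at 37 C, One-Glo luminescence read following 30 min at room temperature.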

[12] = qHTS assay to identify small molecule antagonists of the estrogen related receptor (ERR) signaling pathway from Tox21 library (AID 1224848); also: nearly all actives have a fitted effect of over 50% in size; also: potency is read from the fitted curve at half-maximal effect
Summary of the method: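 Luminescent reporter read-out (ONE-Glo) from NTP's ERR cell line after 18 h treatment at 37 C with DMSO-dissolved Tox21 compounds; cells pre-plated 6 h beforehand at 2,000 per well.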

[13] = qHTS assay to identify small molecule agonists of the estrogen related receptor (ERR) signaling pathway from Tox21 library (AID 1224849; calls by dose curve; also: nearly all actives have a fitted effect of over 15% in size); conditions: ERR reporter cell line, ONE-Glo luciferase, 18 h; at 92.4 µM (top of the series) unless noted
Summary of the method: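 ERR reporter cells (NTP line) pre-incubated 6 hours at 37 C, then exposed to compounds for 18 hours at 37 C. ONE-Glo luciferase luminescence was read after 30 minutes at room temperature.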

[14] = qHTS RealTime-Glo MT Cell Viability Assay in HepG2 cells - 24 hour (AID 1224867); also: nearly all actives have a fitted effect of over 50% in size
Summary of the method: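 Tox21 10K library screened in qHTS format on HepG2 cells carrying RealTime-Glo reagents. Compounds were added after a 5 h preincubation, and the luminescent signal from continuous culture was measured repeatedly during 40 h treatment.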

[15] = qHTS RealTime-Glo MT Cell Viability Assay in HEK293 cells - 32 hour (AID 1224868); also: nearly all actives have a fitted effect of over 50% in size; also: potency is read from the fitted curve at half-maximal effect
Summary of the method: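 Luminescence generated by NanoLuc from substrate produced by living HEK293 cells served as the viability signal. Each value reflects the reading at its stated time point during continuous 40 h compound exposure at 37 C.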

[16] = qHTS assay to identify small molecule agonists of H2AX (AID 1224845; active = well fitted activation curve with a large enough effect in the signal ratio in the repeat runs, not every such curve was filed as active; the % refers to the signal ratio)
Summary of the method: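 Wild-type CHO-K1 cells, plated overnight, exposed 3hr at 37C to 15 concentrations (0.76% DMSO final). Lysed, then HTRF anti-pH2AX (S139) cryptate and anti-H2AX-d2 antibodies, 24 hr room temperature; 665/620 nm emission read.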

[17] = qHTS assay to identify small molecule agonists of the hypoxia (HIF-1) signaling pathway (AID 1224846; active = well fitted activation curve with a large enough effect in the signal ratio in the repeat runs, not every such curve was filed as active; the % refers to the signal ratio)
Summary of the method: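 HRE-bla ME-180 beta-lactamase reporter cells in medium with 0.5% dialyzed FBS, pre-incubated 5 h then exposed to compounds 17 h at 37C, 5% CO2; reporter induction read with CCF4-AM FRET substrate.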

[18] = qHTS assay to identify small molecule agonists of H2AX - cell viability counter screen (AID 1224847; calls by dose curve; also: nearly all actives have a fitted effect of over 30% in size; also: potency is read from the fitted curve at half-maximal effect)
Summary of the method: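 Read-out: CellTiter-Glo luminescence, 30 min RT. Cells: wild-type CHO-K1, 1000/well, 10% FBS, plated overnight at 37C. Treatment: 15 concentrations, 3 hr, 37C, 0.76% DMSO.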

[19] = qHTS assay to identify small molecule antagonists of the estrogen related receptor (ERR) signaling pathway from Tox21 library - cell viability counter screen (AID 1224834); also: nearly all actives have a fitted effect of over 30% in size; also: potency is read from the fitted curve at half-maximal effect
Summary of the method: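 ERR reporter cells, 2,000 per well, rested 6 h, then exposed to compound in DMSO for 17.5 hours at 37 C. Viability read as fluorescence after 30 min with CellTiter-Fluor.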

Chain of Luciferin 4-monooxygenase (Photinus pyralis) (P08659 whole entry, looked up): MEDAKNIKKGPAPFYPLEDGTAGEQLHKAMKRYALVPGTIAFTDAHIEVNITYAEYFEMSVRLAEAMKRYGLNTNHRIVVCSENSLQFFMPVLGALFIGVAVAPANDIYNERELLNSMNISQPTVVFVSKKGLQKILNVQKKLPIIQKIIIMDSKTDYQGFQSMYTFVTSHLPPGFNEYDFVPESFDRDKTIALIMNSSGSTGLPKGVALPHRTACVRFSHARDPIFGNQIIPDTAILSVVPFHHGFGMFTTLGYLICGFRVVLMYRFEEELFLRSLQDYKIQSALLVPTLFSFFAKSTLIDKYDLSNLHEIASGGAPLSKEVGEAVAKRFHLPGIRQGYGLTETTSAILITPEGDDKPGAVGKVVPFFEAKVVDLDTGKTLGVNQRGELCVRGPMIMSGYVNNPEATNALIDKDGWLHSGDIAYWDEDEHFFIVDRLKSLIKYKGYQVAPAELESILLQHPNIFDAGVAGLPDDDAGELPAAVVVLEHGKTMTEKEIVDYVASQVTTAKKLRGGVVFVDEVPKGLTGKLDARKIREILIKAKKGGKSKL
Chain of Nuclear receptor subfamily 1 group I member 3 (Homo sapiens) (Q14994 whole entry, looked up): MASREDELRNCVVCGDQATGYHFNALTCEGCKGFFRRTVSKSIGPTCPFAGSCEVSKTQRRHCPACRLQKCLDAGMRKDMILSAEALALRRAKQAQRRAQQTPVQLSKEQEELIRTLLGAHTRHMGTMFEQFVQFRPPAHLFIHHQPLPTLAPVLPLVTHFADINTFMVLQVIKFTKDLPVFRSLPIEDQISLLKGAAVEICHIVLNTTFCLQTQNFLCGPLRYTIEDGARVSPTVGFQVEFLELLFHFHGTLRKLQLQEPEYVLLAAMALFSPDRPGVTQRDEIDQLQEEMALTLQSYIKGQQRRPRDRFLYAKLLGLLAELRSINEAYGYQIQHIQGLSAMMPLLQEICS
Chain of Thyrotropin receptor (Homo sapiens) (P16473 whole entry, looked up): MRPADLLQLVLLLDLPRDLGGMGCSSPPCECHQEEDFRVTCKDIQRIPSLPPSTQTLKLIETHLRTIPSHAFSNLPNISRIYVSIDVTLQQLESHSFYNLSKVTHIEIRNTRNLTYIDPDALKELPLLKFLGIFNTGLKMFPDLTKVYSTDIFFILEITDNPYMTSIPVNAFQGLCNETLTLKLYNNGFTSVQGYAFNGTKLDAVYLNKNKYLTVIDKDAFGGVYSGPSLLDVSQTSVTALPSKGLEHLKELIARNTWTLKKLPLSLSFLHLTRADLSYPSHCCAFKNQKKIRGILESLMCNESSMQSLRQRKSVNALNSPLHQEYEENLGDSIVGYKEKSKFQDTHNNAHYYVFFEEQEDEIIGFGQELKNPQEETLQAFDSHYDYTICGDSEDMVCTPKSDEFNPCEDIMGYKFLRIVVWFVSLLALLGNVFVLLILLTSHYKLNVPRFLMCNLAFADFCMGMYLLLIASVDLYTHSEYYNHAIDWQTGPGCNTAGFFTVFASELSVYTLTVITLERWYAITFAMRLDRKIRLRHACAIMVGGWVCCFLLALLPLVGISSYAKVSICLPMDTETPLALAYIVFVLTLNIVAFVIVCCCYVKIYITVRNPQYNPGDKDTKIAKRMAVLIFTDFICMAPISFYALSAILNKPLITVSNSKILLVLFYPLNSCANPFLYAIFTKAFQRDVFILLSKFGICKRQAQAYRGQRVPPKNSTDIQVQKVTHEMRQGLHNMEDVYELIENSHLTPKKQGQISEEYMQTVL

Compound	Potency [1]	Potency [2]	Potency [3]	Potency [4]	Potency [5]	Potency [6]	Potency [7]	Potency [8]	Potency [9]	Potency [10]	Potency [11]	Potency [12]	activity change, positive = activation [13]	Potency [14]	Potency [15]	Potency [16]	outcome [17]	Potency [18]	Potency [19]
C=CC(=O)OCC1CC2CC1C1CCC(COC(=O)C=C)C21 (stereo unspecified)	inactive	inactive	inactive	inactive	68.6 µM (active)	inactive	inactive	inactive	–	–	–	–	–	–	–	–	–	–	–
O=c1c(O)c(-c2ccc(O)cc2)oc2cc(O)cc(O)c12	–	inactive	inactive	36.8 µM (active)	inactive	inactive	inactive	inactive	inactive	inactive	inactive	inactive	4.05% [at 42.5 µM]	inactive	inactive	–	–	–	–
COC(=O)[C@H]1[C@H]2C[C@@H]3c4[nH]c5cc(OC)ccc5c4CCN3C[C@H]2C[C@@H](OC(=O)/C=C/c2ccc(O)c(OC)c2)[C@@H]1OC	–	inactive	inactive	inactive	inactive	–	–	–	inactive	–	inactive	10.6 µM (active)	-35.3% [at 42.5 µM]	inactive	–	inactive	inactive	inactive	–
O=C1Cc2ccccc2N1c1c(Cl)cccc1Cl	inactive	inactive	inactive	30.6 µM (active)	inactive	–	–	inactive	inactive	inactive	inactive	48.6 µM (active)	-43.8%	inactive	24.5 µM (active)	inactive	inactive	–	–
CCOC(=O)[C@H](CCc1ccccc1)N[C@@H](C)C(=O)N(CC(=O)O)C1Cc2ccccc2C1	inactive	inactive	inactive	–	inactive	–	7.56 µM (active)	inactive	–	–	–	–	–	inactive	inactive	inactive	inactive	–	–
O=[N+]([O-])c1ccc(O/N=C/c2cc(Br)c(O)c(Br)c2)c([N+](=O)[O-])c1	–	–	34.2 µM (active)	–	48.3 µM (active)	inactive	inactive	inactive	–	–	–	–	–	inactive	43.4 µM (active)	–	inactive	–	30.5 µM (active)
OC[C@H]1O[C@@H](n2cnc3c(=S)nc[nH]c32)[C@H](O)[C@@H]1O	inactive	–	–	inactive	inactive	–	inactive	inactive	1.88 µM (active)	inactive	inactive	11.9 µM (active)	-47.1% [at 42.5 µM]	inactive	21.3 µM (active)	–	inactive	3.1 µM (active)	–
CC[C@]1(O)C[C@H]2CN(CCc3c([nH]c4ccccc34)[C@@](C(=O)OC)(c3cc4c(cc3OC)N(C=O)[C@H]3[C@@](O)(C(=O)OC)[C@H](OC(C)=O)[C@]5(CC)C=CCN6CC[C@]43[C@@H]65)C2)C1	inactive	–	–	inactive	–	inactive	–	inactive	0.211 µM (active)	–	–	–	–	inactive	0.0013 µM (active)	inactive	–	inactive	–
O=[N+]([O-])c1ccc(Nc2ccc(Nc3ccccc3)c(S(=O)(=O)O)c2)c([N+](=O)[O-])c1	inactive	–	inactive	inactive	inactive	inactive	–	inactive	inactive	–	–	–	–	inactive	inactive	–	–	–	–
CC(C)Nc1cccnc1N1CCN(C(=O)c2cc3cc(NS(C)(=O)=O)ccc3[nH]2)CC1	inactive	inactive	inactive	inactive	–	inactive	inactive	inactive	inactive	inactive	inactive	–	-20.7% [at 42.5 µM]	inactive	inactive	inactive	inactive	inactive	–
CS(=O)(=O)c1ccc(-c2cn3ccccc3n2)cc1	–	inactive	–	2.11 µM (active)	inactive	inactive	23.9 µM (active)	–	inactive	inactive	–	inactive	–	–	–	–	inactive	–	inactive
COc1ccccc1N1CCN(CCCCNC(=O)c2ccc(-c3ccc(C(C)=O)cc3)cc2)CC1	inactive	inactive	inactive	–	inactive	inactive	inactive	inactive	–	–	–	–	–	inactive	1.51 µM (active)	inactive	inactive	inactive	–
CN1C(=O)N(c2ccccc2Br)Cc2cnc(Nc3ccc4c(c3)OCC(CO)O4)nc21 (stereo unspecified)	–	30.6 µM (active)	–	–	21.7 µM (active)	–	inactive	inactive	–	–	inactive	8.63 µM (active)	-69.6%	–	6.16 µM (active)	inactive	–	31.8 µM (active)	27.3 µM (active)
CCOc1cccc(-n2cc(C(=O)N3CCN(c4cc(C(=O)O)c5ccccc5c4)CC3)nc2-c2ccc(C)cc2)c1	inactive	inactive	inactive	inactive	–	–	–	inactive	–	–	inactive	–	-37.7%	inactive	inactive	–	inactive	–	–
COc1ccccc1N1CCN(CC(O)COc2cccc3ccccc23)CC1 (stereo unspecified)	–	inactive	–	inactive	inactive	inactive	–	inactive	inactive	–	–	–	–	–	26.8 µM (active)	inactive	–	49.2 µM (active)	–
O=c1cc(-c2ccccc2)oc2cc(O)cc(O)c12	–	–	–	30.6 µM (active)	–	–	inactive	inactive	–	–	–	–	–	–	–	inactive	–	–	30.6 µM (active)
COC(=O)C1=C(C)NC(C)=C(C(=O)O[C@@H]2CCCN(Cc3ccccc3)C2)[C@@H]1c1cccc([N+](=O)[O-])c1	inactive	inactive	inactive	inactive	–	–	inactive	inactive	–	–	inactive	23.7 µM (active)	–	inactive	inactive	inactive	inactive	inactive	–
C/C=C\C/C=C/CCCCCCCCOC(C)=O	inactive	inactive	inactive	inactive	inactive	inactive	–	inactive	inactive	–	inactive	–	-15%	inactive	inactive	inactive	inactive	inactive	–
c1cc(N(CC2CO2)CC2CO2)ccc1Cc1ccc(N(CC2CO2)CC2CO2)cc1 (stereo unspecified)	–	–	54.5 µM (active)	inactive	30.6 µM (active)	–	–	inactive	–	27.3 µM (active)	inactive	21.7 µM (active)	-66.1%	–	34.7 µM (active)	–	–	–	43.3 µM (active)
